The values that follow come from PubChem BioAssay AID485270 (The Scripps Research Institute Molecular Screening Center, 2010).

The whole screen tested about 330,000 compounds, of which about 5,800 (1.8%) were called active. The sample holds actives, similar compounds and a random draw of the others, so the mix is not that of the screen. Cut-off read from the data, not from the text of the source: active = inhibition mostly above about 38% (no sharp cut-off); inactive = mostly below about 40%.

The target in this test is Orexin/Hypocretin receptor type 1 (Homo sapiens) (UniProt O43613). In words: antagonists of human orexin 1 receptor (OX1R) (AID 485270).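 Note: 0% = agonist challenge alone and 100% = reference antagonist.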 The note with it: OX1R-expressing cells, FRET antagonist read-out; at 6.6 µM; active compounds read high.
Orexin/Hypocretin receptor type 1 (Homo sapiens), sequence (O43613 whole entry, looked up): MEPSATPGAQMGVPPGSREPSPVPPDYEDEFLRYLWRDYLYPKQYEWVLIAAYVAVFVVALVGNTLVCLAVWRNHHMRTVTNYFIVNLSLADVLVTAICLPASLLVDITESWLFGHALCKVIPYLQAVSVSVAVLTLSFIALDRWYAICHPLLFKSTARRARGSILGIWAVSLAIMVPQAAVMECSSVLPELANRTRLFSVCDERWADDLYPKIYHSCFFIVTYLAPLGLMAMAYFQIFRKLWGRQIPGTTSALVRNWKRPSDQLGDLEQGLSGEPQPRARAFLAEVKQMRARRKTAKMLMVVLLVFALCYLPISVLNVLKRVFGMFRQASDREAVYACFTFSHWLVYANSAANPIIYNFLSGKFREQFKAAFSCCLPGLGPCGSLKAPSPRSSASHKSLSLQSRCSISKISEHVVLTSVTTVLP
`COc1ccc(Cl)cc1NC(=O)[C@@H]1CCCN1C(=O)c1cccs1`: the inhibition is 1.43% (inactive). As to `COc1ccc(OC)c(NC(=O)COC(=O)Cc2ccsc2)c1`, the inhibition was 5.5% (inactive).

With `CCCOc1ccc(Cc2c(Cl)nc(SC)nc2NC)cc1`, the inhibition was 48.2% (active). As to `CC(Oc1ccc2c(-c3ccccc3)cc(=O)oc2c1)C(=O)NC(Cc1c[nH]c2ccccc12)C(=O)O` (stereo unspecified), the inhibition was 12.5% (inactive).

With `Cc1nn(-c2ccccc2)nc1C(=O)OCC(=O)N1CCCCC1C` (stereo unspecified), the inhibition was 8.79% (inactive). The same measure for `Cn1nc(-c2ccc(Cl)cc2)c2cc(C(=O)NCc3ccco3)sc21`: 56.6% (active); for `O=C(COc1ccc([N+](=O)[O-])cc1Cl)Nc1ccc2[nH]c(=O)[nH]c2c1`: 9.15% (inactive); for `COc1ccc(C(=O)c2c(C)oc3cc([N+](=O)[O-])c(O)c([N+](=O)[O-])c23)cc1`: 30.6% (inactive). As for `O=C(Nc1sc2c(c1-c1nc3ccccc3[nH]1)CCCC2)C1CC1`, the inhibition is 46.5% (active). For `Cc1ccc(C(=O)NCC(=O)NC2CC2)cc1`, the inhibition was -0.69% (inactive). On to `CC(=O)O[C@H]1c2ccccc2-c2ccccc2[C@@H]1OC(C)=O`, for which the inhibition was 1.8% (inactive). Take `COc1ccc(N2CCN(C(CNS(=O)(=O)c3ccc(C)cc3)c3ccccc3)CC2)cc1` (stereo unspecified): the inhibition is 6.01% (inactive). As for `C[C@H]1CN([C@@H](C)CO)C(=O)Cc2cc(NS(C)(=O)=O)ccc2O[C@@H]1CN(C)CC1CC1`, the inhibition was 1.83% (inactive). In the case of `COc1ccc(-c2noc(CCCC(=O)NC3CCCC3)n2)cc1OC`, the inhibition was 14.1% (inactive).

For `CCN1C(=O)/C(=C2\SC(N3CCCCC3)=NC2=O)c2ccccc21`, the inhibition was 42.2% (active).

As for `CC(=O)c1ccc(NC(=O)CSc2nc3ccccc3c(=O)n2CCCN2CCOCC2)cc1`, the inhibition is 3.62% (inactive). Take `Cc1c(Br)ccc(NC(=O)COc2ccccc2C(N)=O)c1C`: the inhibition was 1.89% (inactive). As for `O=C(CCc1ccccc1)Nc1ncc([N+](=O)[O-])s1`, the inhibition is 52.7% (active). For the compound `COc1ccc(CNC(=O)COC(=O)C(CCSC)N2C(=O)c3ccccc3C2=O)cc1` (stereo unspecified), the inhibition was 9.55% (inactive). For the compound `Cc1ccc(S(=O)(=O)N2[C@@H](c3ccc(Br)cc3)C(C(=O)O)=C[C@H]2CC2CCCC2)cc1`, the inhibition was 31.2% (inactive). With `O=[N+]([O-])c1ccc(NCCCN2CCOCC2)c(Cl)c1`, the inhibition is 10.8% (inactive). In the case of `COc1ccc2sc(-c3ccc(S(C)(=O)=O)cc3)c(-c3ccc(C(N)=O)cc3)c2c1`, the inhibition was 8.78% (inactive). `Cc1ccc(S(=O)(=O)N2CCN(c3ncnc4ccccc34)CC2)cc1`: the inhibition was 25.9% (inactive). Take `COc1ccc(C(=O)C(C)OC(=O)c2cccc(S(=O)(=O)Nc3c(C)n(C)n(-c4ccccc4)c3=O)c2)cc1` (stereo unspecified): the inhibition is 41.2% (active). Consider `COc1cccc(CC2(CO)CCCN(Cc3ccc(OC(F)F)cc3)C2)c1` (stereo unspecified), for which the inhibition is 13.4% (inactive). The same measure for `CCCN=C1N(C)C[C@@H]2[C@@H]3C(=O)N(Cc4ccccc4)C(=O)[C@@H]3[C@](C)(C(=O)OC)N12`: 3.52% (inactive). As to `Cc1ccc(/C=C/C(=O)Nc2ccc([N+](=O)[O-])c(NC(=O)/C=C/c3ccc(C)o3)c2)o1`, the inhibition was 13.2% (inactive). For `Cc1ccc(S(=O)(=O)NCC(=O)NNC(=O)c2ccc(Br)cc2)cc1C`, the inhibition is 15.8% (inactive).

In the case of `CN(C)C(=O)CCc1ccc2c3c([nH]c2c1)[C@]1(CCC2CCCC2)[C@@H](C(=O)N2CCOCC2)C[C@H](CC(=O)NCc2ccco2)C(=O)N1CC3`, the inhibition was 5.29% (inactive).

For `COc1ccc(/C(O)=C2/C(=O)C(=O)N(CCCN(C)C)C2c2ccccc2)cc1OC` (stereo unspecified), the inhibition is 4.51% (inactive).

On to `O=C(N/N=C/c1c[nH]c2ccccc12)c1cc2ccccc2o1`, for which the inhibition is 65.5% (active). Turning to `Cc1ccnc(SCC(=O)Nc2cccc(S(=O)(=O)N3CCOCC3)c2)n1`, the inhibition is 5.6% (inactive). On to `Cn1nnnc1SCC(=O)Nc1sccc1C(N)=O`, for which the inhibition was -1.46% (inactive). For `COc1ccc(NC(=O)CN2C(=O)CSc3ccc(S(=O)(=O)N4CCC(C)CC4)cc32)cc1`, the inhibition is 3.75% (inactive). The same measure for `O=[N+]([O-])c1ccc(NCCCO)c(C(F)(F)F)c1`: 28.9% (inactive). Turning to `Nc1nc(SCC(=O)Nc2ccc(Cl)c([N+](=O)[O-])c2)n[nH]1`, the inhibition is 0.57% (inactive). Take `O=C(Nc1ccccn1)C1CCN(S(=O)(=O)c2ccc3c(c2)OCCO3)CC1`: the inhibition is -0.64% (inactive).

Take `CC(C)(C)c1cnnn1-c1ccc([N+](=O)[O-])cc1`: the inhibition was 29.6% (inactive).

On to `CNC[C@H]1Oc2c(NC(=O)C3CCCCC3)cccc2C(=O)N([C@H](C)CO)C[C@@H]1C`, for which the inhibition was 6.17% (inactive).

Consider `O=[N+]([O-])c1ccc(N/N=C2/CCCCC2c2ccccn2)c([N+](=O)[O-])c1` (stereo unspecified), for which the inhibition was 49.2% (active). In the case of `COC(=O)c1cccc(NC(=O)c2cccc(N3C(=O)CCC3=O)c2)c1`, the inhibition is 4.2% (inactive). Take `COc1ccc(CC(=O)N[C@@H]2c3cc(OC)c(OC)cc3C[C@H]2OCc2ccccc2)cc1`: the inhibition is 16% (inactive). The result for `Cc1cc(-c2ccc(C)c(S(=O)(=O)NCCCN(Cc3ccccc3)C(C)C)c2)on1` reads 22.4% (inactive); that for `O=C(Cc1ccc2c(c1)CCCC2)Nc1ccccc1Cl`, 6.59% (inactive). In the case of `CCn1c(SCC(=O)c2ccc(Cl)s2)nnc1-c1cccs1`, the inhibition is 26.9% (inactive). Consider `COc1ccc(NC(=O)C2CCCN(S(=O)(=O)c3cccc4cccnc34)C2)cc1OC` (stereo unspecified), for which the inhibition is 22.1% (inactive).

Consider `O=C(N/N=C/c1cc(Cl)cc([N+](=O)[O-])c1O)C(O)(c1ccccc1)c1ccccc1`, for which the inhibition is 54.6% (active). Consider `CN(C)C(=O)CCc1ccc2c3c([nH]c2c1)[C@]1(C)[C@@H](C(=O)N2CCCCC2)C[C@H](CC(=O)NCCC2=CCCCC2)C(=O)N1CC3`, for which the inhibition is 10.5% (inactive). The same measure for `COc1ccc(C(=O)NCC(=O)N/N=C/c2ccc([N+](=O)[O-])o2)cc1OC`: 40% (inactive); for `O=C(Nc1cccc2cccnc12)c1cccc(Cl)c1`: 61.5% (active).

Turning to `COC(=O)Cn1c2ccc(C)cc2c2nc(C)sc21`, the inhibition was 11.6% (inactive). As to `CC1CCN(c2ccc([N+](=O)[O-])cc2C(N)=O)CC1`, the inhibition was 65.8% (inactive). On to `O=C1CCC[C@@H]2CC(N3CCCCC3)C[C@@H]3CCN1[C@H]23` (stereo partly specified), for which the inhibition is 5.93% (inactive).

For the compound `COc1cc(/C=C/C(=O)OCC(=O)NC2CC2)cc(OC)c1OC`, the inhibition is 3.2% (inactive). `Cc1cc(C)cc(NC(=O)C(OC(=O)c2ccc(O)cc2)c2ccccc2)c1` (stereo unspecified): the inhibition was 9.51% (inactive).

Consider `Nn1c(SCC(=O)NC2CCCc3ccccc32)nnc1C1CC1` (stereo unspecified), for which the inhibition was 8.92% (inactive).

On to `Cc1ccccc1NC(=O)CSC(=O)c1ccccc1`, for which the inhibition was 3.63% (inactive).

For `CCc1ccc(CN(C)C(=O)CCc2nnc(-c3ccc(-c4ccccc4)cc3)o2)nc1`, the inhibition was 3.52% (inactive). As to `Cc1ccccc1-c1ccc(Nc2ccc(C(=O)N3CCOCC3)cc2)nn1`, the inhibition is 20.7% (inactive). The result for `Oc1ccc2ccccc2c1N=Nc1nccs1` reads 99.3% (active).

`COc1ccc(CCNC(=O)COC(=O)Cc2ccccc2F)cc1`: the inhibition is 2.3% (inactive).

Regarding `COc1ccc(CNc2nc(NCc3ccc(OC)cc3)c3ncn(C4CCCC4)c3n2)cc1`, the inhibition is 15.3% (inactive). With `O=C1CN(C(=O)COC(=O)/C=C/c2ccc(F)cc2)c2ccccc2N1`, the inhibition was 6.47% (inactive). Take `COc1cccc2sc3cc(NCC[C@@H]4CCCN4C)ccc3c(=O)c12`: the inhibition is 20.1% (inactive). Turning to `COc1ccccc1-c1nnc2n1N=C(c1ccc(OC(F)F)c(OCC3CC3)c1)CS2`, the inhibition was 9.14% (inactive). The same measure for `Cc1ccc(C)c(-c2nnc(NC(=O)CS(=O)(=O)c3ccccc3)o2)c1`: 12.7% (inactive); for `Cc1cc(CO)nn1-c1ccc([N+](=O)[O-])cc1`: 46.5% (inactive). The result for `O=C(NCc1ccco1)C1CCCN(S(=O)(=O)c2cnc[nH]2)C1` (stereo unspecified) reads 6.51% (inactive); that for `COc1ccc(C(=O)COC(=O)c2c(C)noc2C)cc1Cl`, 3.93% (inactive). In the case of `CCn1c(=N)c(C(=O)NCCCOC)cc2c(=O)n3cccc(C)c3nc21`, the inhibition is 141% (active). As for `Cc1cccc(NC(=O)c2ccc(S(=O)(=O)N(C)c3ccccc3)cc2)n1`, the inhibition is 9.18% (inactive). Take `C[C@@H]1C(c2ccc(F)cc2)=NN(c2ccc(Br)cc2)[C@H]1C(=O)N1CCOC1=O`: the inhibition is 13.5% (inactive). Take `COc1ccc(C(=O)O)cc1S(=O)(=O)NC1CCN(Cc2ccccc2)CC1`: the inhibition is 2.69% (inactive). For the compound `COc1cnn(-c2ccc([N+](=O)[O-])cc2)c(=O)c1Cl`, the inhibition is 49.7% (active). Take `O=C(NC(Nc1nc2ccc([N+](=O)[O-])cc2s1)(C(F)(F)F)C(F)(F)F)c1ccccc1`: the inhibition was 89.4% (active).

`COC(=O)[C@@]1(C)[C@H]2C(=O)N(Cc3ccccc3)C(=O)[C@H]2[C@H]2CN=C(SCC3CC3)N21`: the inhibition was 4.86% (inactive). Regarding `O=C(COC(=O)COc1cccc(F)c1)NCC1CCCCC1`, the inhibition is 4.71% (inactive).

Turning to `CCCCN(CC)C(=S)Nc1ccc2nc3n(c(=O)c2c1)CCCCC3`, the inhibition is 5.73% (inactive). For the compound `O=C(Nc1ccccc1Cl)/C(Cl)=C(\Cl)S(=O)c1ccccc1` (stereo unspecified), the inhibition was 87.9% (active).

With `CS(=O)(=O)c1ccccc1C(=O)Nc1ccc2sccc2c1`, the inhibition was 11.8% (inactive). Take `CCOC(=O)c1c(C)nc2c(c1C)c(=O)oc1ccccc12`: the inhibition was 4% (inactive). The result for `O=C1N=C(N2CCCC2)S/C1=C\c1cccc(Br)c1` reads 35.7% (inactive); that for `Cc1ccc(C(=O)N/C(=C/c2ccc(-c3cccc([N+](=O)[O-])c3)o2)C(=O)NCCCN(C)C)cc1`, 63.9% (active).

Regarding `COc1ccc(N2C(=O)c3cccc4cccc(c34)C2=O)nn1`, the inhibition was 62.1% (active). The result for `O=C(CSc1nnc(-c2ccncc2)o1)Nc1cccc(Cl)c1` reads 4.25% (inactive); that for `CCCC/C(C)=N/NC(=O)NC1CCCCC1`, 10.5% (inactive).

The term inhibition denotes the change of the read-out against control, counted positive when it falls.
